In the experiment the target is Genome polyprotein (Dengue virus type 2 (strain 16681-PDK53)) (UniProt P29991). The experiment in a line: Dengue-2 NS5 methyltransferase inhibitors, primary screen, biochemical, confirmation dose response (AID 588689). As to conditions: Dengue-2 NS5 methyltransferase capping enzyme assay, at 25 µM, stronger effect = higher value.
The mark [1] stands for this setting: measured here: pilot screen replicate inhibition.

In all, about 340,000 compounds went through this assay and about 1,000 (0.29%) were called active. Cut-off read from the data, not from the text of the source: inconclusive = inhibition above about 29% without an active follow-up result; inactive = below that. These entries were drawn from the full list. Measured potencies and affinities stand elsewhere.

Genome polyprotein (Dengue virus type 2 (strain 16681-PDK53)), sequence (P29991 whole entry, looked up): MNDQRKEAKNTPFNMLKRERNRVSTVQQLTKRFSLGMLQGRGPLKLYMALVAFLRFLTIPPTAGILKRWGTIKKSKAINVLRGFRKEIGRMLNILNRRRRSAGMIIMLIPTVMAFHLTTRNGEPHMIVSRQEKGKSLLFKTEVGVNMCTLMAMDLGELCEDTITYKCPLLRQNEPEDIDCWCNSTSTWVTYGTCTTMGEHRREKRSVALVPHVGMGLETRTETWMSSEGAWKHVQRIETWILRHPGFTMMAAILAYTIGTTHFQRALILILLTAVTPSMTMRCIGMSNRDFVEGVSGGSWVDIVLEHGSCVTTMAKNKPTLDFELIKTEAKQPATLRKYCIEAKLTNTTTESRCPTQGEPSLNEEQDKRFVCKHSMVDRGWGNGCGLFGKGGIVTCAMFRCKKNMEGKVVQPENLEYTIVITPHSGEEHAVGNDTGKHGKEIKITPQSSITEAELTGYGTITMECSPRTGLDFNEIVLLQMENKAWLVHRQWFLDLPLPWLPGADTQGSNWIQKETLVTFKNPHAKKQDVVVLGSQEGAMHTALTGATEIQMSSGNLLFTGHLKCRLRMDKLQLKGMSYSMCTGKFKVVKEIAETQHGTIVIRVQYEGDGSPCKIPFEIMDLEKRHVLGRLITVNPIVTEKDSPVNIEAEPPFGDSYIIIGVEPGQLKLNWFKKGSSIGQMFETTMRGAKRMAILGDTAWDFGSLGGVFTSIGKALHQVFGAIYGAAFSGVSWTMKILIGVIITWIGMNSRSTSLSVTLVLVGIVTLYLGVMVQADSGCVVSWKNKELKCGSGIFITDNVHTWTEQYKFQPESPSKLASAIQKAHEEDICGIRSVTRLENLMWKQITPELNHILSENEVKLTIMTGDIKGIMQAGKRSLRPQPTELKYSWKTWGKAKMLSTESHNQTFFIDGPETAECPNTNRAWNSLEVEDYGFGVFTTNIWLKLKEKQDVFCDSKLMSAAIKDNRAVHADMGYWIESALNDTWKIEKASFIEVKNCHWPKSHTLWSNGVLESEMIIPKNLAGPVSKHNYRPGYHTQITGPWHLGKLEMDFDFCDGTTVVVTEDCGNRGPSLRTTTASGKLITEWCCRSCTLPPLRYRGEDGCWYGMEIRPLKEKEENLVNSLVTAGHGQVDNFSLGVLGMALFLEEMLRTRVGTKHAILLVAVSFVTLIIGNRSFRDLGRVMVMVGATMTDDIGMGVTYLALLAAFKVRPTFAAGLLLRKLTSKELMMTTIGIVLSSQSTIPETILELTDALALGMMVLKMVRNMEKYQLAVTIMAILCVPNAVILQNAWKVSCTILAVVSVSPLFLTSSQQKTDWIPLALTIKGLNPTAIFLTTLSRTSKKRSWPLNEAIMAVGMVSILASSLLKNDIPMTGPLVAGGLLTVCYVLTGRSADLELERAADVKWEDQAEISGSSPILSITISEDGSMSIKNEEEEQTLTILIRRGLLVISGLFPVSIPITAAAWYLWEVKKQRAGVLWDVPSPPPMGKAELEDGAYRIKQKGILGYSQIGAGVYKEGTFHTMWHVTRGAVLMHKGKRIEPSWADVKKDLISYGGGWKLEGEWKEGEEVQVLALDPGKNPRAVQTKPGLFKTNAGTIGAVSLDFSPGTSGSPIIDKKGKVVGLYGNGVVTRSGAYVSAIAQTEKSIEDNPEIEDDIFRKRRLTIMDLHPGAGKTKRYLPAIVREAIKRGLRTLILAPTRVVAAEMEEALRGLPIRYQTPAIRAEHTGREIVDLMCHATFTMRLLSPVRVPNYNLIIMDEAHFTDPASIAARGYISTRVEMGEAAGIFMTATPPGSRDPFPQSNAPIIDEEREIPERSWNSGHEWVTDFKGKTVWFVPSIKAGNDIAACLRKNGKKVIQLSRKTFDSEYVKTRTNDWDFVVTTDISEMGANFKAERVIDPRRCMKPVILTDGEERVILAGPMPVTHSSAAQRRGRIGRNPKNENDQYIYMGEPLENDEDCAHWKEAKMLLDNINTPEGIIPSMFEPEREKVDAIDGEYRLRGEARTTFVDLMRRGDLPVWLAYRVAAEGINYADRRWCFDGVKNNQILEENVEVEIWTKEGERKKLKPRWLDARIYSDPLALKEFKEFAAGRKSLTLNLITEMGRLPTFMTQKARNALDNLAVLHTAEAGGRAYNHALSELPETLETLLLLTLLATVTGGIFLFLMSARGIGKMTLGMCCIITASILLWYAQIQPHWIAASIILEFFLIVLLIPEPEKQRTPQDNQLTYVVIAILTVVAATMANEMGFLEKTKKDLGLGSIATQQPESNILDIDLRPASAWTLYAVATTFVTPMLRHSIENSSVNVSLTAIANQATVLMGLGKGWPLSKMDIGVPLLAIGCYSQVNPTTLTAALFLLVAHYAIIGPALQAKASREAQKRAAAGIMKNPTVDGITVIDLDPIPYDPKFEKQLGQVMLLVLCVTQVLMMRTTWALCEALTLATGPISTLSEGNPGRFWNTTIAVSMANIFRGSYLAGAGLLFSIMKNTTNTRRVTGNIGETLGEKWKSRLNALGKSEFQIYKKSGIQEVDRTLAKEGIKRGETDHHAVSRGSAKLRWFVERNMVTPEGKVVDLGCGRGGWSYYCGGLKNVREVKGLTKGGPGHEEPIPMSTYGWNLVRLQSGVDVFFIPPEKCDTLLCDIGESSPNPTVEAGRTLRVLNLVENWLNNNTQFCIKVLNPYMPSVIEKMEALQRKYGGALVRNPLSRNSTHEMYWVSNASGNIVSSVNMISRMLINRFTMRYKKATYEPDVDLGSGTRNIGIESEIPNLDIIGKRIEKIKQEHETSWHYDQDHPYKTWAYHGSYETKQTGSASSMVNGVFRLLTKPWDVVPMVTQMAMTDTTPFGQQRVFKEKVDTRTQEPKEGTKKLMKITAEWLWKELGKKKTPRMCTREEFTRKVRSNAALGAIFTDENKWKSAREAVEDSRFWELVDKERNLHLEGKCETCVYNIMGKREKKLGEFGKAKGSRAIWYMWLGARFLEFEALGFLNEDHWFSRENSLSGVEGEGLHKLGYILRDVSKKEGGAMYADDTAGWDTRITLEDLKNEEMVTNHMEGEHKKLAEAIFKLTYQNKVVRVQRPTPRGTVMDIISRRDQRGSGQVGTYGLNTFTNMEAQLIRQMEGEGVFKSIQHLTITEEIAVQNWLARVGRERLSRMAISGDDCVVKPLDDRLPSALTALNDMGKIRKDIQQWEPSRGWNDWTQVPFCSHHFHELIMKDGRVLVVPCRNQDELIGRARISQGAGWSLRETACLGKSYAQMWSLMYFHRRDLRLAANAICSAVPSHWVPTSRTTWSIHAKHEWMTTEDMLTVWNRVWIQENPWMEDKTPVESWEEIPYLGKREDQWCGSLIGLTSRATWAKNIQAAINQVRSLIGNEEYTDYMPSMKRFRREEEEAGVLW

A word on the inhibition: it is the change of the read-out against control, counted positive when it falls. As for `Cc1ccc(NC2CCCN(C(=O)c3cn4cc(Cl)ccc4n3)C2)cc1C` (stereo unspecified), the inhibition is 3.88% (inactive).

For the molecule `COc1ccccc1N1CCN(CC(=O)Nc2ccc(CN3CCCCC3)cc2)CC1`, the inhibition was -7.05% (inactive).

Take `CC1=C(C#N)C(c2ccc(O)cc2)C2=C(CCCC2=O)N1` (stereo unspecified): the inhibition was 0% (inactive). `COc1ccc2cc(C3(C)NC(=O)N(CC(=O)NCCC4=CCCCC4)C3=O)ccc2c1` (stereo unspecified): the inhibition was -6.89% (inactive). Besides, the inhibition under setting [1] is -2.13%.

Turning to `Cc1cc(C)cc(NC(=S)NC2CC3CCCC(C2)N3C2CC2)c1` (stereo unspecified), the inhibition is -10.8% (inactive).

As for `Cc1cc(C(F)(F)F)nn1CC(=O)N1CCOCC1`, the inhibition was -2.05% (inactive). In the case of `O=C(CN1C(=O)/C(=C2\SC(=S)N(C3CCS(=O)(=O)C3)C2=O)c2ccccc21)Nc1ccccc1` (stereo unspecified), the inhibition is -1.82% (inactive). Take `O=C(CN1C(=O)CNC1=O)Nc1cccc(C(F)(F)F)c1`: the inhibition is -1.61% (inactive). Take `COc1ccc(NC(=O)CN2C(=O)/C(=C3\SC(=S)N(CCC(=O)O)C3=O)c3ccccc32)cc1`: the inhibition is 2.68% (inactive). On to `CCN1C(=O)C(=O)N(CC(=O)Nc2cccc(C(F)(F)F)c2)C1=O`, for which the inhibition was 6.2% (inactive). On to `Cc1cccc(NC(=O)CN2C(=O)/C(=C3\SC(=S)N(CC4CCCO4)C3=O)c3ccccc32)c1` (stereo unspecified), for which the inhibition is -5.35% (inactive). Still for that read-out and setting: as for `CC(=O)N1C(=S)NC(=O)/C1=C1/C(=O)N(CC(=O)Nc2cccc(C)c2)c2ccccc21`, the figure is -2.91% (inactive); as for `CCO[C@H]1OC(C(=O)O)=C[C@@H](c2cn(C(C)=O)c3ccccc23)[C@@H]1CCCO`, -0.8% (inactive); as for `Cc1ccccc1C(=O)NCCNC(=O)c1ccccn1`, 4.99% (inactive). As to `O=C(CSc1ccc(F)cc1)Nc1ccc(N2CCOCC2)c(Cl)c1`, the inhibition was -4.54% (inactive). On the same count and under the same terms, under `CC(=O)N1CCN(CC(=O)Nc2ccccc2C(=O)NCc2ccc(C)cc2)CC1` stands -0.89% (inactive); under `Cc1ccc(OCC(=O)OCC(=O)Nc2ccc3c(c2)OCO3)cc1C`, -3.82% (inactive); under `Cc1cc(C(=O)OCC(=O)NCc2ccc(Cl)cc2Cl)c(C)o1`, -0.73% (inactive). As to `Clc1ccc(CN2CCSCC2)c(Cl)c1`, the inhibition is -3.29% (inactive). Moreover, the inhibition under setting [1] was determined as 2.1%. In the case of `C=C(C)c1cccc(C(C)(C)NC(=O)N2CCCC(C)C2)c1` (stereo unspecified), the inhibition was -4.84% (inactive). Still for that read-out and setting: as for `Cc1cc(=O)[nH]c(N/N=C/c2cc(C)n(CC(F)(F)F)c2C)n1`, the figure is 1.74% (inactive). Turning to `CC1CCN(C(=S)c2cn(Cc3ccc(F)cc3)c3ccccc23)CC1`, the inhibition was -6.61% (inactive).

Regarding `COCCN(C(=O)c1csnn1)C(C(=O)NC(C)(C)C)c1cccc(OC)c1` (stereo unspecified), the inhibition is 0% (inactive). Regarding `O=[N+]([O-])c1cc(F)c(N2CCCCC2)cc1N1CCOCC1`, the inhibition was -8.91% (inactive). With `N#Cc1cc(N2CCCCC2)c([N+](=O)[O-])cc1C#N`, the inhibition was -5.36% (inactive). For `O=C(NCc1ccccc1Cl)C(=O)NCC1OCCN1S(=O)(=O)c1ccc(F)cc1` (stereo unspecified), the inhibition is -4.82% (inactive). Take `CCc1ccc2c(c1)C(=O)C(=O)N2CCS(=O)(=O)c1ccccc1`: the inhibition is -11.6% (inactive). In the case of `O=C(O)C(Cc1ccccc1)N1C(=O)/C(=C/c2ccccc2)SC1=S` (stereo unspecified), the inhibition is 15.5% (inactive). With `O=C(O)C(Cc1ccccc1)N1C(=O)/C(=C/c2cccnc2)SC1=S` (stereo unspecified), the inhibition is 8.37% (inactive). `COc1ccc(/C=C2\SC(=S)N(C(Cc3ccccc3)C(=O)O)C2=O)cc1` (stereo unspecified): the inhibition is 20.7% (inactive). Take `COc1cccc(/C=C2/SC(=S)N(CCCC(=O)Nc3ccc(O)cc3)C2=O)c1`: the inhibition is -5.15% (inactive). As for `COc1cc2c(=O)[nH]c3cc([N+](=O)[O-])ccc3c2cc1[N+](=O)[O-]`, the inhibition is 8.05% (inactive). With `CCC(=O)Nc1nnc(Cc2ccccc2)s1`, the inhibition is 1.61% (inactive). In the case of `CCN(CC)CCN1C(=O)C(=O)/C(=C(/O)c2ccc(S(=O)(=O)N3CCOCC3)cc2)C1c1ccc(Cl)cc1` (stereo unspecified), the inhibition is -6.64% (inactive). With `COc1ccccc1NS(=O)(=O)c1cccs1`, the inhibition was 0% (inactive).

`O=S(=O)(Nc1cccc2ccccc12)c1cccs1`: the inhibition was -1.29% (inactive). As to `O=C(CN1C(=O)/C(=C\c2cccc(Br)c2)Oc2ccccc21)NCCCN1CCOCC1`, the inhibition was 0.88% (inactive). `O/N=C/c1cc(Br)ccc1OCc1ccccc1F`: the inhibition is 8.73% (inactive). In the case of `O=C(CN1C(=O)/C(=C/c2cccc(Br)c2)SC1=S)N1CCCC1`, the inhibition was -5.1% (inactive). For `Cc1cc(NC(=O)CN2C(=O)/C(=C/c3ccccc3F)SC2=S)no1`, the inhibition is 2.68% (inactive). Turning to `O=C1/C(=C\c2cccc([N+](=O)[O-])c2O)SC(=S)N1Cc1ccccc1`, the inhibition was 32.5% (inactive).

Take `CCN1C(=O)C(=Cc2cccc(OC)c2Oc2ccc([N+](=O)[O-])cc2[N+](=O)[O-])SC1=S`: the inhibition was -1.31% (inactive). On the same count and under the same terms, under `O=C(CCCN1C(=O)/C(=C/c2ccccc2Cl)SC1=S)NNC(=O)c1ccccc1` stands 8.33% (inactive); under `CN1CCN(c2ccc(NS(=O)(=O)c3ccc(Cl)cc3)cn2)CC1`, -7.03% (inactive). In the case of `Cc1nnc(NC(=O)CC23CC4CC(CC(C4)C2)C3)s1`, the inhibition is -6.26% (inactive). On to `O=C(Nc1ccc2c(c1)OCO2)C1CCN(S(=O)(=O)c2cccc3cccnc23)CC1`, for which the inhibition was 2.93% (inactive). Regarding `CCCOc1ccc(/C=C/C(=O)OCC(=O)N(C)c2c(N)n(Cc3ccccc3)c(=O)[nH]c2=O)cc1OCC`, the inhibition was 3.69% (inactive).

`CC(C)N(O)C(=O)NC(C)(C)C`: the inhibition was 0% (inactive).

Regarding `COc1ccc(NC2=CC(=O)N(C)C2=O)cc1`, the inhibition was -10.2% (inactive). As for `COc1ccc(C(=O)Nc2cccc(-c3ccc4nncn4n3)c2)cc1OC`, the inhibition was 2.3% (inactive). Turning to `Cc1c(N=C/C=C2\N(C)c3ccccc3C2(C)C)c(=O)n(-c2ccccc2)n1C`, the inhibition is -3.46% (inactive). Take `CCc1cc(=O)oc2c3c(cc(OCC(=O)NCCCn4ccnc4)c12)OC(C)(C)CC3`: the inhibition is -1.45% (inactive). Take `OCC[C@H]1C[C@H](O)[C@@H](O)[C@]2(OCCc3ccccc32)O1`: the inhibition is -1.2% (inactive).

Turning to `CCOc1c(Br)cc(CNc2ccc(N3CCOCC3)cc2)cc1OC`, the inhibition is 70.4% (inactive). For the molecule `CCOc1cc(CNc2ccc(S(N)(=O)=O)cc2)cc(Cl)c1OC`, the inhibition is 3.64% (inactive). Turning to `COc1cc(CNc2ccc(N3CCCC3)cc2)cc(Cl)c1OC`, the inhibition is 13.9% (inactive).

`COc1cc(CNc2ccc(S(N)(=O)=O)cc2)ccc1OCc1ccccc1F`: the inhibition is -6.36% (inactive).

Regarding `CCOc1c(Cl)cc(CNc2ccc(S(N)(=O)=O)cc2)cc1OC`, the inhibition is -1.46% (inactive).

Consider `COc1cc(CNc2ccc(N3CCCC3)cc2)ccc1OCc1ccccc1`, for which the inhibition was 12.3% (inactive).

(Values after PubChem BioAssay AID588689 (Southern Research Specialized Biocontainment Screening …, 2011).)
